Measured values reported in PubChem BioAssay AID2014 (Sanford-Burnham Center for Chemical Genomics, 2009).
Among all 290,000 compounds or so, about 3,000 (1%) were called active. How the calls were made is not given here. For the sample, actives were picked, then their nearest neighbours and some compounds at random.

Target: Polyadenylate-binding protein 1 (Homo sapiens) (UniProt P11940)
Assay: blockers of PABP interaction with poly(A) – biochemical, fluorescence polarization, uHTS, primary screen (AID 2014);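 further: calls also rest on retests at 20 µM and on dose response follow-up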
Settings: PABP-poly(A) RNA binding, stronger effect = higher value

Chain of Polyadenylate-binding protein 1 (Homo sapiens) (P11940 whole entry, looked up): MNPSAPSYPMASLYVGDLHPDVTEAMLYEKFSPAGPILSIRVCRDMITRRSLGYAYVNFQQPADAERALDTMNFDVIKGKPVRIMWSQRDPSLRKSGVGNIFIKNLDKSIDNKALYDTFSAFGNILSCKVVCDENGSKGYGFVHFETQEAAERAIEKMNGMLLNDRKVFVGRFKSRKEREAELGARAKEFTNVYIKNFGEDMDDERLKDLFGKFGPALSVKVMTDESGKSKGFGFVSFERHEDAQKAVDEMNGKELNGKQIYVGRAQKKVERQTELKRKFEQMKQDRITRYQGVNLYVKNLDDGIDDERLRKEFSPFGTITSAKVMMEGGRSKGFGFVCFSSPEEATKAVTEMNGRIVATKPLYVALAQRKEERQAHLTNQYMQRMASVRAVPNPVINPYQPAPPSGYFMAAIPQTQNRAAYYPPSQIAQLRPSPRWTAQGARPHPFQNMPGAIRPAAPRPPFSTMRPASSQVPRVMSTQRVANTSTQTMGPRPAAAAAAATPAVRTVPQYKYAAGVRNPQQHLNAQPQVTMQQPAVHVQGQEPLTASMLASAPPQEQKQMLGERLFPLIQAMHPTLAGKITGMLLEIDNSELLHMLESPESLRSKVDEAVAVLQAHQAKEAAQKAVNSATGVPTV

Compound | inhibition (at 35 µM) | inhibition (confirmation repeats, at 20 µM) [%]
CN(C)CCCN=Cc1c(O)n(Cc2ccco2)c(=O)[nH]c1=O | 3% (inactive) | 
O=c1c2ccccc2nc(/C=C/c2ccc(F)cc2)n1-c1ccccc1O | -9.7% (inactive) | 
O=C1CC(=O)N(Cc2ccccc2)C(=O)N1CCCCCCN1C(=O)CC(=O)N(Cc2ccccc2)C1=O | 25.8% (active) | 112
c1ccc(CCNC2CCCCCC2)cc1 | 8.2% (inactive) | 
Cc1cccc(N2C(=O)NC(=O)/C(=C\c3cnn(-c4ccccc4)c3)C2=O)c1 | -12.4% (inactive) | 
C=CCN1C(=O)NC(=O)/C(=C/c2ccc(OCC(=O)Nc3ccc(C)cc3)cc2)C1=O | 8.1% (inactive) | 
CN(C)c1ccc(/C=C2\CC3C4CC=C5CC(O)CCC5(C)C4CCC3(C)C2=O)cc1 (stereo unspecified) | 53.3% (active) | 93.6
O=C1NC(=O)N(CCc2ccc(F)cc2)C(=O)/C1=C/C=C/c1ccccc1 | -13.4% (inactive) | 
COc1ccc(CNCCc2c[nH]c3ccccc23)cc1OC | 11.6% (inactive) | 
CC1(C)Cc2c(C#N)c(N3CCNCC3)nc(-c3ccco3)c2CS1 | 47.2% (active) | 59.2
CCN(CC)C(=O)Oc1ccc(NC(=O)N2CCOCC2)cc1 | 2.1% (inactive) | 
O=C(Cc1ccc(Cl)cc1)NCCN1CCN(C(=O)Cc2ccc(Cl)cc2)CC1 | 3.1% (inactive) | 
COCCNC(=O)CN1C2CCC1CC(O)(c1cccnc1)C2 (stereo unspecified) | 14.6% (inactive) | 
O=c1[nH]c(=O)n(Cc2ccccc2)c(O)c1/C=N/Nc1c(F)c(F)c(F)c(F)c1F | 71% (active) | 
CN1CCC(OC(=O)c2cccc(F)c2)CC1 | -7.8% (inactive) | 
COc1ccc(N2C(=O)/C(=C/c3ccco3)C(=O)NC2=S)cc1 | 38.7% (active) | 73.3
COc1ccc(CNCCc2ccc3c(c2)OCO3)c(OC)c1OC | 11.3% (inactive) | 
CC1CCC(N(C)C2CCN(C)CC2)CC1 (stereo unspecified) | 10.9% (inactive) | 
COc1cccc(C(=O)N2C[C@H]3C[C@@H](C2)c2cccc(=O)n2C3)c1 | 1.4% (inactive) | 
CCN(CC)C(=O)c1ccc(NC(=O)c2sccc2-c2ccccc2)cc1 | -2.6% (inactive) | 
CN(C)S(=O)(=O)c1cc(C(=O)N2CCC(C(=O)O)(c3ccccc3)CC2)ccc1Cl | 7.1% (inactive) | 
N#CC1=C(N)Oc2c(c(=O)oc3ccccc23)C1c1ccccc1OC(=O)c1cccs1 (stereo unspecified) | -4.4% (inactive) | 

Compound | inhibition (at 35 µM) | inhibition (confirmation repeats, at 20 µM) [%]
CCN1CCN(Cc2cc(OC)c3c(c2)OCO3)CC1 | 16.4% (inactive) | 
CC(C)(C)c1ccc(CN2C(=O)CN=C(c3ccccc3)c3ccccc32)cc1 | 12.1% (inactive) | 
O=C(O)c1ccccc1NC(=O)C1C2CCC(O2)C1C(=O)O (stereo unspecified) | -8.7% (inactive) | 
O=C1NC(=O)N(Cc2ccco2)C(=O)/C1=C\c1cccn1CCOc1ccccc1 | 10.9% (inactive) | 
Cn1c(O)c(C=Nc2ccc3c(c2)CCC3)c(=O)n(C)c1=O | -0.7% (inactive) | 
O=C1NC(=O)N(c2ccccc2)C(=O)/C1=C/c1ccc([N+](=O)[O-])s1 | 40.1% (inactive) | 30.8
CCN1C(=O)C(=Cc2c(C)n(CC(=O)NCC3CCCO3)c3ccccc23)C(=O)N(CC)C1=S (stereo unspecified) | -3.1% (inactive) | 
O=c1[nH]c(=O)n(CCc2ccc(F)cc2)c(O)c1/C=N/N1CCCCC1 | -15% (inactive) | 
O=C(NC(=S)N1C[C@H]2C[C@H](C1)c1cccc(=O)n1C2)c1ccc(F)cc1 | 2.2% (inactive) | 
O=C(O)COc1ccccc1/C=C1\C(=O)NC(=O)N(CCC2=CCCCC2)C1=O | 53.5% (active) | 
COc1ccc(Br)cc1CNCCc1cccc(Cl)c1 | 3.3% (inactive) | 
Cc1cc(/C=C2/C(=O)NC(=O)N(Cc3ccco3)C2=O)c(C)n1-c1ccc(C(=O)O)cc1 | 47.1% (inactive) | 23.1
COc1cccc(OC)c1C(=O)NC(=S)N1C[C@H]2C[C@H](C1)c1cccc(=O)n1C2 | 13.3% (inactive) | 
COc1cccc(N2C(=O)NC(=O)/C(=C\c3ccc([N+](=O)[O-])s3)C2=O)c1 | -6.1% (active) | 95.4
CC(=O)Nc1ccc(C(=O)C(Cc2ccccc2)N(C)C)cc1 (stereo unspecified) | -3.6% (inactive) | 
COc1ccc(N=Cc2c(O)n(C)c(=O)[nH]c2=O)cc1 | -8.6% (inactive) | 
CN(C)CCN(CC1CCCN(Cc2ccccc2F)C1)C(=O)Cc1ccc(F)c(F)c1 (stereo unspecified) | 0.6% (inactive) | 
O=c1c2ccccc2nc(/C=C/c2ccco2)n1-c1ccccc1O | 43.7% (active) | 54.4
O=C(CN1CCCC1=O)NCCc1ccccc1 | -2.9% (inactive) | 
c1ccc(CC2CCCCN2)cc1 (stereo unspecified) | 1.7% (inactive) | 
O=C(N/N=C/c1c(O)n(C2CC2)c(=S)[nH]c1=O)c1ccccc1 | 0.6% (inactive) | 
O=[N+]([O-])c1cnc2ccc3ccccc3c2c1 | 3.3% (inactive) | 

Compound | inhibition (at 35 µM) | inhibition (confirmation repeats, at 20 µM) [%]
COc1ccc2[nH]c3c(c2c1)CCN[C@H]3C | 7.6% (inactive) | 
Cc1c(Oc2cc(NN3CCCCC3)c([N+](=O)[O-])cc2[N+](=O)[O-])cccc1[N+](=O)[O-] | 2.3% (inactive) | 
CC(=O)c1c(O)n(C2CCCCCC2)c(=O)[nH]c1=O | 75.6% (active) | 
CC(=NCC1CCCO1)c1c(O)n(-c2ccccc2)c(=O)[nH]c1=O (stereo unspecified) | -3.4% (inactive) | 
CC(C)c1ccc(OCC(=O)N2CCCN(C)CC2)cc1 | -0.5% (inactive) | 
Cc1ccc(C2CN(C)CC2C(=O)c2ccc(F)cc2)cc1 (stereo unspecified) | 3.1% (inactive) | 
CCN(CC)CCOC(=O)c1cc2cc(COC)ccc2o1 | 70.7% (active) | 
CCNc1nc2[nH]c(=O)c3c(c2s1)OC(N)=C(C#N)C3c1cccs1 (stereo unspecified) | 68.5% (active) | 
COc1ccc(CN2C(=O)NC(=O)/C(=C\c3ccc(OC)c(OC)c3OC)C2=O)cc1 | 66.4% (inactive) | 6.1
CCC(=NCCc1ccccc1)c1c(O)n(C2CCCCC2)c(=O)[nH]c1=O | -9.2% (inactive) | 
COc1ccccc1OC(=O)c1ccc(C)c(S(=O)(=O)N2CCOCC2)c1 | -7% (inactive) | 
CCCCC(=O)N/N=C/c1c(O)n(-c2ccccc2)c(=O)[nH]c1=O | 5.3% (inactive) | 
CC(C)n1c(=O)c(C=Nc2ccc(Br)cc2)c(O)n(Cc2ccco2)c1=O | 6% (active) | 52
O=c1[nH]c(=O)n(CCc2ccccc2)c(O)c1/C=N/N1CCOCC1 | -1.6% (inactive) | 
O=C(N/N=C/c1c(O)n(Cc2ccccc2)c(=O)[nH]c1=O)c1ccccc1 | 15% (active) | 81.4
O=c1c2ccccc2nc(-c2ccco2)n1-c1ccc(Br)cn1 | 5.1% (inactive) | 
CN(C)C(=O)Oc1ccc2c(c1)O/C(=C\c1ccccc1)C2=O | -6.7% (inactive) | 
Oc1cc2c(cc1CN1CCN(c3ccccc3)CC1)OCO2 | 2% (inactive) | 
COc1ccccc1NC(=O)N1C[C@@H]2C[C@@H](C1)c1cccc(=O)n1C2 | -1.1% (inactive) | 
O=C(N/N=C/c1c(O)n(C2CC2)c(=S)[nH]c1=O)c1ccccc1Cl | 31% (inactive) | 
Cc1cccc(NC(=O)N2CC3CC(C2)c2cccc(=O)n2C3)c1 (stereo unspecified) | -0.3% (inactive) | 
